Molecules are shown by their SMILES. “And” between values parts separate entries of the source, which are not always exact repeats. Identical values can stand only once. Records with an inconclusive call do not appear. A structure can be active in one record and inactive in another. The source made the active and inactive calls. Unless noted, calls follow the shape of the dose curve; as a rule, active = well fitted curve in the direction sought with a large enough effect in the repeat runs; inconclusive = weak or mixed curves; inactive = no such curve, though single readings can be large; an effect the other way counts as inactive or inconclusive.

Assay [1] is described as follows: Human pregnane X receptor (PXR) small molecule agonists, qHTS cell viability counter screen (AID 1346977). Also: nearly all actives have a fitted effect of over 50% in size. Also: potency is read from the fitted curve at half-maximal effect. An outline of the steps: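 PXR-Luc HepG2 cells in medium with 5% charcoal-stripped FBS were pre-incubated 5hr, then exposed to compounds for 24hr at 37C. Viability was read in the same wells by CellTiter-Fluor fluorescence, reagent added after 23hr with a 1hr incubation.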

Assay [2] in a line: Caspase-3/7 induction in HepG2 cells by small molecules, qHTS assay (AID 1346978). Also: nearly all actives have a fitted effect of over 15% in size. The method in brief:
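Wild-type HepG2 cells (2,000/well) were settled 5 h at 37 C, 5% CO2, then exposed to compounds in DMSO for 17 h. Caspase-3/7 activity was read by luminescence 30 min after adding Caspase-Glo 3/7 reagent at room temperature.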

The nature of assay [3]: Caspase-3/7 induction in CHO-K1 cells by small molecules, qHTS cell viability counter screen (AID 1346979). Also: nearly all actives have a fitted effect of over 35% in size. Also: potency is read from the fitted curve at half-maximal effect. An outline of the steps: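 Wild-type CHO-K1 cells were seeded at 1,500 per well, rested 5hr at 37 C, then exposed to compounds in DMSO. After 16hr, CellTiter-Fluor reagent was added and fluorescence read 1hr later as the viability measure.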
Assay [4] in a line: Caspase-3/7 induction in CHO-K1 cells by small molecules, qHTS assay (AID 1346980). Also: nearly all actives have a fitted effect of over 15% in size. The method in brief:
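Wild-type cells were seeded at 1,500 per well and settled 5 hr at 37 C, 5% CO2, then exposed to DMSO-dissolved compounds for 17 hr. Caspase-Glo 3/7 reagent was added, and luminescence was read after 30min at room temperature.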

The target of assay [5] is Nuclear receptor subfamily 1 group I member 2 (Homo sapiens) (UniProt O75469). Kind of assay: Human pregnane X receptor (PXR) small molecule agonists, qHTS assay (AID 1346982). Also: nearly all actives have a fitted effect of over 35% in size. Also: potency is read from the fitted curve at half-maximal effect. The method in brief:
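PXR-Luc HepG2 reporter cells (CYP3A4-driven luciferase) in 5% charcoal-stripped FBS medium, plated 5 h before compound addition, then treated 24 h at 37C. Luciferase read by ONE-Glo luminescence after 30 min at room temperature.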

In assay [6] the target is Cytochrome P450 2D6 (Homo sapiens) (UniProt P10635). Kind of assay: Cytochrome P450 Family 2 Subfamily D Member 6 (CYP2D6) small molecule antagonists: luciferase reporter qHTS assay (AID 1671196). Also: series mostly up to about 120 µM; nearly all actives have a fitted effect of over 50% in size. The method in brief: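 Cell-free P450-Glo system: CYP2D6 with proluciferin substrate was pre-incubated with compound for 10 min, then reacted with NADPH regeneration for 1 h at room temperature. Luciferin product was detected after 20 min, and data were reported as relative luminescence units.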
Chain of Cytochrome P450 2D6 (Homo sapiens) (P10635 whole entry, looked up): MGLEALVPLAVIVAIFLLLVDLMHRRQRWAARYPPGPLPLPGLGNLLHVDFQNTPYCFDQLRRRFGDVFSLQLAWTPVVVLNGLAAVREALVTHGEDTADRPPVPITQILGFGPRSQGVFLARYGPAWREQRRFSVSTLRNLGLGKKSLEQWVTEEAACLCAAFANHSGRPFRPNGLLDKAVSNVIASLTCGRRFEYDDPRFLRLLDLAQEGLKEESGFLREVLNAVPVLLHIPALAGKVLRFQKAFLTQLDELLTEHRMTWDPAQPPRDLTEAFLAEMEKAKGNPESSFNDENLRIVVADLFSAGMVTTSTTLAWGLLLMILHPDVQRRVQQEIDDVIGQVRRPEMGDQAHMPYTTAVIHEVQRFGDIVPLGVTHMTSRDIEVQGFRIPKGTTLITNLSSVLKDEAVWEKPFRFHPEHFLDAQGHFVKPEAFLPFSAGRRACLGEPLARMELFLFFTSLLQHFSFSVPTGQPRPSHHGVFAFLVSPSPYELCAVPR

Assay [7] in a line: Caspase-3/7 induction in HepG2 cells by small molecules, qHTS cell viability counter screen (AID 1346981). Also: series mostly up to about 92 µM; nearly all actives have a fitted effect of over 30% in size. The method in brief:
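Wild-type HepG2 cells, 2,000/well, settled 5 hr at 37 C, 5% CO2 before compound addition. Viability read by CellTiter-Fluor fluorescence, reagent added after 16 hr compound exposure, then 1 hr at 37C, in the same wells as the caspase read.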

In assay [8] the target is Nuclear receptor subfamily 1 group I member 2 (Homo sapiens) (UniProt O75469). Kind of assay: Human pregnane X receptor (PXR) activation by small molecules, qHTS assay (AID 1346985). Also: nearly all actives have a fitted effect of over 40% in size. Also: potency is read from the fitted curve at half-maximal effect. An outline of the steps:
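DPX-2 cells (HepG2 co-transfected with a PXR response element and a CYP3A4-promoter luciferase construct) were seeded at 2,000 per well, rested 5 hr at 37C, then exposed to DMSO-dissolved compounds for 24 hr. Activation was read as luciferase luminescence.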

Assay [9] has as its target Nuclear receptor subfamily 1 group I member 2 (Rattus norvegicus) (UniProt Q9R1A7). In words: Rat pregnane X receptor (rPXR) activation by small molecules, qHTS assay (AID 1346983). Also: nearly all actives have a fitted effect of over 20% in size. The settings on record: rPXR luciferase reporter cells, One-Glo luminescence, 24 h; max activation: stronger effect = higher value. The method in brief:
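Cell-based rPXR luciferase reporter assay, 2,000 cells per well, rested 5hr at 37 C before compound addition in DMSO, then 24 hr at 37 C. One-Glo reagent was added and luminescence read after 30 min at room temperature.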

Assay [10] addresses Thyrotropin-releasing hormone receptor (Homo sapiens) (UniProt P34981). In words: qHTS assay to identify small molecule agonists of the thyrotropin-releasing hormone receptor (TRHR) signaling pathway (AID 1346891; calls by dose curve; also: potency is read from the fitted curve at half-maximal effect; as to activation: series mostly up to about 58 µM). An outline of the steps:
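TRHR-expressing HEK293 cells were plated 18 h at 37 °C/5% CO2, loaded with calcium dye 2 h at 37 °C, then given compound in DMSO; fluorescence was read kinetically for 3 min at 1 s intervals.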
% is scaled to controls: 0 for no effect and ±100 for the full control effect.

Chain of Thyrotropin-releasing hormone receptor (Homo sapiens) (P34981 whole entry, looked up): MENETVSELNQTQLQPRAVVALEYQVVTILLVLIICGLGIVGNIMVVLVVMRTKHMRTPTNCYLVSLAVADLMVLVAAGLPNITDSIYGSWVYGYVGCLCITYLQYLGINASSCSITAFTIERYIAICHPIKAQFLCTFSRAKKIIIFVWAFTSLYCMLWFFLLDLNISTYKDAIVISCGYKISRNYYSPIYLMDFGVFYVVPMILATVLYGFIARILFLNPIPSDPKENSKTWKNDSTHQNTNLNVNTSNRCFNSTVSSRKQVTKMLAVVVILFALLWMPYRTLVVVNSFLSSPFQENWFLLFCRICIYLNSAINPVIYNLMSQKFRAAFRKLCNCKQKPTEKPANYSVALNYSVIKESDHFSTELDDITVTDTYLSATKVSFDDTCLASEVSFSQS
Chain of Nuclear receptor subfamily 1 group I member 2 (Rattus norvegicus) (Q9R1A7 whole entry, looked up): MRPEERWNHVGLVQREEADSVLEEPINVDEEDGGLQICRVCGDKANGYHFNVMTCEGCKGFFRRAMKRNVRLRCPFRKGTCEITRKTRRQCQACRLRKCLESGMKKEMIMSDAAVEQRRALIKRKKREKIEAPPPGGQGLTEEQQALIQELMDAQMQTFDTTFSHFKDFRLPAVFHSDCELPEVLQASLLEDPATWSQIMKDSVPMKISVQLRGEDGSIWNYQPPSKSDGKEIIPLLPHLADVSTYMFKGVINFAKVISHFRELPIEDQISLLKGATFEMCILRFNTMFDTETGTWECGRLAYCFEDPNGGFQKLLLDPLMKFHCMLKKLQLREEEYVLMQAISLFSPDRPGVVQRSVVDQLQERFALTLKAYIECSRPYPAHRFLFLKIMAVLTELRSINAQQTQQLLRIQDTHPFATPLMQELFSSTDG
Chain of Nuclear receptor subfamily 1 group I member 2 (Homo sapiens) (O75469 whole entry, looked up): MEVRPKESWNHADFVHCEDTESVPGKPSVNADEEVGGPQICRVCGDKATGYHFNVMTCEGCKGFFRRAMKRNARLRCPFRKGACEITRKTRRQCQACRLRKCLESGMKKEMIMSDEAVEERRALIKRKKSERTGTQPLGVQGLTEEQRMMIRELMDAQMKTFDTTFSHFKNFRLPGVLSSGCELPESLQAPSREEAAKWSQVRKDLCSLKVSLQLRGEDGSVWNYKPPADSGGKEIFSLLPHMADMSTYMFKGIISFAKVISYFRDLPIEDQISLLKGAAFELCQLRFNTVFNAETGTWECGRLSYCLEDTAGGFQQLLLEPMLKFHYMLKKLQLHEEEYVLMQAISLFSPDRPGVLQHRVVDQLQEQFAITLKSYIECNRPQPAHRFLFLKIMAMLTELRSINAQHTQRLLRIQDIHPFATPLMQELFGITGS

Regarding `O=C(Nc1ccc([N+](=O)[O-])cc1Cl)c1cc(Cl)ccc1O`, the Potency in assay [1] is 1.22 µM (active) and 1.46 µM (active); in assay [3], 2.17 µM (active) and 2.59 µM (active); in [5] it was 686 nM (active) and 291 nM (active). The Potency entry in assay [2], in assay [4] and in assay [6] was “inactive” in each case.

For `O=C=Nc1ccc(Cc2ccc(N=C=O)cc2)cc1`, the Potency entry in [1], in assay [2], in assay [3], in assay [4], in assay [7] and in [6] was “inactive” in each case.

Take `CC(=O)O[C@]1(C(C)=O)CC[C@H]2[C@@H]3C=C(Cl)C4=CC(=O)[C@@H]5C[C@@H]5[C@]4(C)[C@H]3CC[C@@]21C`: the Potency result in assay [1], in assay [2], in assay [4], in assay [7], in assay [8] and in assay [6] was “inactive” throughout. The Potency in assay [5] is 61.1 µM (active) and inactive.

For `COc1ccc(OC)c(C(O)CNC(=O)CN)c1` (configuration not stated), the Potency entry in assay [1], in assay [2], in assay [3], in [4], in assay [7] and in [5] was “inactive” throughout. Also, the Potency result in assay [8] and in [6] was “inactive” throughout. For the same compound, the max activation in assay [9] is 1.02% (inactive).

With `Cc1cc2nc3c(=O)[nH]c(=O)nc-3n(C[C@H](O)[C@H](O)[C@H](O)CO)c2cc1C`, the Potency in assay [10] was 10.9 µM (active) and 6.42 µM (active) and 6.57 µM (active); in assay [5] it was 30.3 µM (active) and inactive. The Potency entry in [2], in assay [4] and in assay [8] was “inactive” throughout. Further, in assay [9], the max activation is -0.456% (inactive).

`Nc1ccc(Cl)cc1Cl`: the Potency entry in assay [1], in [2], in assay [3], in assay [4], in [7] and in assay [5] was “inactive” in each case. For the same compound, the Potency result in assay [6] is “inactive”.

In the case of `CCC(C)(O)CCCC(C)C` (configuration not stated), the Potency entry in [1], in assay [2], in assay [3], in assay [4], in assay [7] and in assay [5] was “inactive” throughout. Further, the Potency result in [6] is “inactive”.

As to `CCC(C)CO` (configuration not stated), the Potency entry in assay [1], in assay [2], in assay [3], in [4], in [7] and in [5] was “inactive” each time. Besides, the Potency entry in assay [6] was “inactive”.

For the compound `Clc1nc(Cl)c(Cl)c(Cl)c1Cl`, the Potency result in assay [1], in assay [2], in assay [3], in assay [4], in assay [7] and in assay [5] was “inactive” throughout. Further, the Potency entry in assay [6] was “inactive”.

Consider `C=C(C)C1CC=C(C)CC1` (configuration not stated), for which the Potency entry in assay [1], in assay [2], in [3], in [4], in [7] and in [5] was “inactive” throughout. Moreover, the Potency result in assay [8] and in [6] was “inactive” in each case. In assay [9], the max activation was -4.17% (inactive).

For `O=[N+]([O-])c1ccc2c(c1)Cc1ccccc1-2`, the Potency entry in assay [1], in assay [2], in [4], in assay [7] and in [6] was “inactive” each time. The Potency in assay [5] is 48.5 µM (active) and 54.5 µM (active).

As for `CC(C(=O)O)c1cccc(C(=O)c2ccccc2)c1` (configuration not stated), the Potency entry in assay [10], in assay [2], in [3], in assay [4], in [7] and in assay [6] was “inactive” throughout.

With `CC1=CC2C3CC(C=C3C)C2C1` (configuration not stated), the Potency entry in [1], in [2], in [3], in assay [4], in assay [7] and in [6] was “inactive” throughout. For the same compound, the Potency result in assay [5] was “inactive and 27.3 µM (active)”.

With `CCCCCCCCCCCO`, the Potency result in [1], in assay [2], in [3], in assay [4], in [7] and in [5] was “inactive” in each case. The Potency entry in [6] is “inactive”.

Take `Cc1ncc[nH]1`: the Potency result in [1], in assay [2], in assay [3], in assay [4], in [7] and in assay [6] was “inactive” throughout. Moreover, the max activation in [9] is 1.32% (inactive).

As to `CCOC(=O)C(C#N)=C(c1ccccc1)c1ccccc1`, the Potency entry in [1], in [2], in assay [3], in [4], in [7] and in assay [6] was “inactive” each time. In addition, the Potency in assay [5] was 24.3 µM (active) and 11.9 µM (active); in assay [8], 12.6 µM (active).

(Values after PubChem BioAssay (Tox21).)
